The sample as a whole holds a higher share of hits than the screen did.
TTR transcr act = TTR transcription activators in neuroblastoma reporter cells, primary screen, cell-based, luminescence, SH-SY5Y, TTR promoter Gaussia luciferase; 100% = recombinant luciferase protein wells; activation, % at 16.7 µM; 92,000 compounds, 1.3% hits;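 active = activation above the mean of all tested compounds plus 3 SD, cut at about 9.5% in these data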;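 also: cells exposed to compounds for one day before reading; 0% = median of all test compound wells on the plate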
TTR inh HuH7 = TTR promoter reporter inhibitors in hepatoma cells, counter-screen for TTR transcription activator project, cell-based, luminescence, HuH7 hepatoma. HuH7 TTR promoter-Gaussia luciferase reporter. inhibition, % at 16.7 µM. 1,100 compounds, 4% hits. shares compounds with TTR transcr act;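 active = average inhibition above the solvent-only control wells' mean plus 3 SD, cut at about 15% in these data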;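 also: 0% = cells with DMSO only and 100% = cells with inhibitor control FD; inhibitors lower well luminescence so higher value means more inhibition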
TTR up confirm = TTR transcription activators, retest, confirmation, cell-based, luminescence, SH-SY5Y, triplicate. SHSY5Y TTR promoter Gaussia luciferase; 100% = purified Lucia enzyme wells, no cells. shares compounds with TTR transcr act. AID 1117280, 2014. activation, % at 16.7 µM. 1,100 tested, under 10 active;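 active = mean activation above a set limit taken from the earlier primary screen, cut at about 11% in these data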;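 also: 0% = DMSO-treated cells and 100% = recombinant Lucia luciferase without cells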
An asterisk follows results filed as active.

SMILES | TTR transcr act | others
O=C(CN1C(=O)C(=O)N(Cc2ccco2)C1=O)c1c[nH]c2ccccc12 | 11* | TTR inh HuH7=-14;TTR up confirm=6
O=C(Nc1nccs1)c1ccc2c(c1)OCO2 | 0
C[C@H]1CCC[C@@H](O)CC(=O)c2c(O)cc(O)cc2CC(=O)O1 | -2
Cc1ccc(C(=O)Nc2nnc(-c3ccco3)o2)cc1 | 6
O=C(COC(=O)c1cccnc1Cl)Nc1cccc(S(=O)(=O)N2CCOCC2)c1 | -1
Cc1ccc(CC(=O)NC2CCCc3ccccc32)cc1C (centres undefined) | -1
CCSc1nc2ccccc2n1CC(N)=O | 0
O=C(NNC(=O)c1cc2ccccc2oc1=O)c1ccccc1 | 0
Cc1cc(C)c2c(N)c(C(=O)c3ccccc3Cl)sc2n1 | 1
Cc1cccc(OCC(=O)NC2CCCc3ccccc32)c1C (centres undefined) | 0
N#Cc1ccc(C(=O)NCC(c2ccco2)N2CCCCC2)cc1 (centres undefined) | -2
O=C(Nc1ccccc1)c1sc(Cl)nc1-c1ccccc1 | 0
Cc1cccc(C(=O)N[C@@H]2CC[C@@]34CCCN3C(=O)CCC[C@H]4[C@H]2C)c1 | 0
Cc1nn(CC(=O)N(CC(C)C)C2CCS(=O)(=O)C2)c(C)c1[N+](=O)[O-] (centres undefined) | 13* | TTR inh HuH7=-15;TTR up confirm=-1
CCOC(=O)C1C(=O)CC(C)(O)C(C(=O)OCC)C1c1ccc(SC)cc1 (centres undefined) | -2
Cn1c(=O)c(-c2ccccc2)c(O)c2ccccc21 | -1
CCOc1ccc(N2C(=O)CC(NCCc3ccncc3)C2=O)cc1 (centres undefined) | 0
Nc1ncnc(N2CCOCC2)c1N | 0
O=C(Nc1nc2c(Br)cccc2s1)c1ccc2c(c1)OCCO2 | -3
Cc1ccc(-c2nn(-c3ccccc3)cc2NC(=O)c2ccccc2)cc1 | 13* | TTR inh HuH7=1;TTR up confirm=-1
COc1ccc(CNC2CCC23CCCCC3)cc1OC (centres undefined) | -1
CCC(=O)Nc1nnc(-c2ccco2)o1 | 1
C#CCNC(=O)C[C@H]1C(=O)N(CCCOC)C2=CCCCC[C@]21C(=O)OC | 0
COc1ccccc1NC(=O)O[C@@H]1CC[C@@]23CCCN2C(=O)CCC[C@H]3C1 | 0
CCc1cc2c(SCC(=O)C(C#N)=C3N(C)c4ccccc4N3C)ncnc2s1 | 9.9* | TTR inh HuH7=-29;TTR up confirm=0
SMILES | TTR transcr act | others
O=[N+]([O-])c1ccc(C=NN2CCNC2=S)o1 | 10.0* | TTR inh HuH7=8;TTR up confirm=1
COc1cccc(C(=O)n2ccc3ccc(-c4ccc5ccn(Cc6ccccc6)c5c4)cc32)c1 | 5
CC1(C)Oc2ccc3ccc(=O)oc3c2-c2cnoc21 | -1
COC(=O)c1cc(C)oc1C | 7
O=C(c1ccc(Cl)cc1)C1CCN(c2ncnc3sccc23)CC1 | -1
CCC[C@H]1[C@@H](NC(=O)C2CCOC2)CC[C@@]23CCCN2C(=O)CCC[C@@H]13 (some centres undefined) | -2
CCC[C@H]1[C@H](N)CC[C@@]23CCCN2C(=O)CCC[C@@H]13 | 0
CC(C)(C)c1csc(CS(=O)(=O)c2ccccn2)n1 | 0
Cc1ccc(CN2CCCCC(NC(=O)c3ccccc3C)C2=O)cc1 (centres undefined) | 0
CCOc1ccccc1C(=O)N(Cc1sccc1C)C1CCS(=O)(=O)C1 (centres undefined) | -1
CCc1ccccc1NC(=O)C1CCCN1S(=O)(=O)c1ccc(-c2ccc(=O)[nH]n2)s1 (centres undefined) | 1
COC(=O)C1=CC[C@@H](NC(=O)OC(C)(C)C)[C@H](O)[C@H]1O[Si](C)(C)C(C)(C)C | 1
CCC(C)(C)n1nnnc1C(c1cc2cccc(C)c2[nH]c1=O)N1CCN(C(=O)c2ccco2)CC1 (centres undefined) | 1
OC(CN1CCN(c2ccccn2)CC1)Cn1c2ccc(Cl)cc2c2cc(Cl)ccc21 (centres undefined) | 36* | TTR inh HuH7=-6;TTR up confirm=1
O=C(NC1CCCC1)c1ccc(CS(=O)Cc2ccccc2Cl)o1 (centres undefined) | 2
CC(C)CNC(=O)OCc1cn(Cc2cccc(F)c2F)nn1 | 2
CC1(C(=O)NCc2ccccc2)CCC(=O)N1CC(F)(F)F (centres undefined) | 2
CN1OC[C@@H]2CN(CC3CCCCC3)[C@H](c3ccc(-c4ccc(C#N)cc4)cc3)C[C@@H]21 | 3
CCC(CC)c1nnc(NC(=O)CCN2C(=O)c3ccccc3C2=O)s1 | 15* | TTR inh HuH7=-18;TTR up confirm=0
O=C(Nc1ccc(N2C(=O)CC3(CCCCC3)C2=O)c(Cl)c1)c1ccccn1 | -1
Cc1ccccc1C(=O)NCC(=O)NNC(=O)c1cccc(Cl)c1 | 19* | TTR inh HuH7=-12;TTR up confirm=0
COC(=O)[C@]12CCCCC=C1N(Cc1ccc(OC)cc1)C(=O)[C@@H]2CC(=O)N1CCN(C(=O)c2ccco2)CC1 | 3
O=C(NCCc1ccc(Cl)cc1)c1ccc(CS(=O)Cc2ccccc2Cl)o1 (centres undefined) | 15* | TTR inh HuH7=1;TTR up confirm=0
CC(C)C(C)(C#N)NC(=O)CSc1ncnc2sc(-c3ccccc3)cc12 (centres undefined) | -1
CC(C)(N[C@@H](Cc1ccccc1)C(=O)NCC(c1ccccc1)c1ccccc1)C(=O)NC1CCCCC1 | -2
SMILES | TTR transcr act | others
O=C(NCCCO)C(=O)Nc1cc2c3c(c1)CCC(=O)N3CCC2 | 7
COC(=O)CNC(=O)CNC1(C(=O)NCCc2c[nH]c3ccccc23)CCCCC1 | -2
COC(=O)c1cc(OC)c(OC)cc1NC(=S)Nc1cc(Cl)ccc1OC | 9
O=C(c1cc(C2CC2)on1)N(C1CCCCC1)C1CCCCC1 | 0
CC(C)[C@H]1/C(=C/C2CC2)N2C(=O)C[C@H](c3cccc(C(F)(F)F)c3)N=C2N1Cc1ccc2c(c1)OCO2 | 0
C#CCOCCOCCOCCNc1nc(N2CCN(C(=O)[C@H](CCCCN)n3cc([C@@H](N)CC(C)C)nn3)CC2)nc(N2CCN(C(=O)[C@H](Cc3cc4ccccc4[nH]3)n3cc([C@@H](N)CC(C)C)nn3)CC2)n1 | 0
O=C(COC(=O)C1=COCCO1)Nc1cccc(S(=O)(=O)N2CCOCC2)c1 | 14* | TTR inh HuH7=-7;TTR up confirm=0
COC(=O)[C@]12C[C@H](CC(=O)NCc3ccc(C)o3)C(=O)N(Cc3cccc4ccccc34)C1=C[C@H](C1CCCC1)O[C@@H]2C | 3
N#C/C(=C\c1cccc(Br)c1)C(=O)N1CCCCC1 | 0
C[C@H]1[C@H](N(Cc2ccccc2)Cc2ccccc2)CC[C@@]23CCCN2C(=O)CCC[C@@H]13 | 0
Cc1csc(C(=O)NCC(=O)NNC(=O)c2cccc(Cl)c2)c1 | 0
COc1cccc(NC(=O)CSc2c3c(nc4ccccc24)CCCC3)c1 | 9.9* | TTR inh HuH7=-8;TTR up confirm=-2
Cc1ccc(Cn2cc(COC(=O)N3CCCC3)nn2)cc1 | 0
COC(=O)[C@]12C[C@H](CC(=O)NCC3CCCCC3)C(=O)N(Cc3cccc4ccccc34)C1=C[C@H](C(C)C)O[C@@H]2C1CC1 | -1
Nc1ncnc2c1ncn2CCN1CCOCC1 | 13* | TTR inh HuH7=-5;TTR up confirm=0
Cc1ccc(F)cc1C(=O)N1CCCC(c2cc(C(=O)Nc3ccccc3)no2)C1 (centres undefined) | -4
CCCCOCCCNC(=O)C[C@H]1C[C@@]2(C(=O)OC)C(=C[C@H](COCc3ccccc3)O[C@@H]2C)N(CCc2ccc(OC)c(OC)c2)C1=O | 0
CCCC1CCC2(CC1)CCC2OC(=S)Nc1ccccc1Cl (centres undefined) | 2
C[C@H]1[C@H](N(C)C)CC[C@@]23CCCN2C(=O)CCC[C@@H]13 | 3
O=c1c2cc3cc(Cl)ccc3nc2ncn1CCc1ccc(O)cc1 | 0

Screening data (PubChem)
